Compound activity as filed in PubChem.
ERa SRC1 pot – enhancers of ERα–SRC-1 coactivator binding, primary screen, biochemical, TR-FRET, ERα LBD, low estradiol. Estrogen receptor (Homo sapiens), P03372. TR-FRET ERalpha-LBD/SRC-Cy5 coactivator binding, 2 h; 100 = basal binding, no effect. coactivator binding (% of control), % at 25.6 µM. hit rate 1.3% among 86,000; in the data active = activity above about 200%;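 note: binding measured in presence of low estradiol as agonist stimulus; 0% = peptide alone without receptor and 100% = receptor with peptide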
ERa coact inh – ERα–SRC-1 coactivator interaction inhibitors, primary screen, biochemical, TR-FRET, ERα LBD, estradiol-bound. TR-FRET ER-alpha LBD / SRC-1 peptide. inhibition, % at 25.6 µM. hit rate 1.7% among 86,000. AID 629, 2007; in the data active = inhibition above about 50%;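 note: 0% = receptor plus peptide control and 100% = peptide only without receptor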
cytoskel mod – modifiers of F-actin cytoskeleton organization, primary screen, imaging, HUVEC, phalloidin staining, high-content imaging; HUVEC TNFa F-actin phalloidin imaging; inhibition, % at 2 µM; hit rate 0.18% among 91,000; AID 836, 2007;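 active = inhibition above the batch mean plus 3 SD and confirmed as a hit by visual image inspection, cut at about 30% in these data, passing the limit was not always enough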
ERb SRC1 inh – inhibitors of ERβ-SRC1 coactivator interaction, primary screen, biochemical, TR-FRET, ERβ LBD, SRC-1 peptide; TR-FRET ER-beta LBD / SRC1-Cy5 peptide binding; receptor agonist-loaded with 1 µM estradiol; inhibition, % at 25.6 µM; hit rate 1.3% among 86,000; AID 633, 2007;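 active = compounds whose percent inhibition of the receptor-coactivator binding signal exceeds about 50% in the single-dose screen, limit read from the data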;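 note: 0% = receptor plus peptide wells without compound and 100% = peptide-only wells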
Target sequence (Q92731 whole entry, looked up, the tested form may be a part): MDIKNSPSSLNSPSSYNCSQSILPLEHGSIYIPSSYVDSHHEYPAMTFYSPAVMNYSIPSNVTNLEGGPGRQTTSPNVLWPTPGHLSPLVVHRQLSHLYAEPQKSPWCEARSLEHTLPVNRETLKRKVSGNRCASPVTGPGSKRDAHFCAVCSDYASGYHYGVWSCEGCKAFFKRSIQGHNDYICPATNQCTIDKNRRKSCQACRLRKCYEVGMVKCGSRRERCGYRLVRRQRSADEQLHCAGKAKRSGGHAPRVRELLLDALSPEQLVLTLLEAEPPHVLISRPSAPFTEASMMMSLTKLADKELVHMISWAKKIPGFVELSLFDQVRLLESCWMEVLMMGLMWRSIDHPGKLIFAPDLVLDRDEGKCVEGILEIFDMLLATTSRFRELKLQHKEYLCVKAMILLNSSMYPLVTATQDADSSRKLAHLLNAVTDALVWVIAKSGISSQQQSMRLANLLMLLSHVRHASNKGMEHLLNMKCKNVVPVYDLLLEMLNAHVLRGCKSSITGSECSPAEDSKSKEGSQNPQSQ
E-sel TNF inh – E-selectin induction blockers in HUVEC – imaging, immunofluorescence, high content, primary screen | inhibition, % at 2 µM | AID 1246, 2008 | HUVEC TNFa-induced E-selectin immunofluorescence | hit rate 0.71% among 120,000;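 active = inhibition above the batch mean plus 3 SD, and confirmed as a hit on visual image review, cut at about 43% in these data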;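 note: 0% = TNF-stimulated DMSO wells and 100% = unstimulated control wells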
Candida biofilm – clotrimazole potentiators killing Candida biofilms, primary screen, with clotrimazole, Alamar Blue | inhibition, % at 6 µM | hit rate 0.14% among 85,000 | C. albicans biofilm + clotrimazole;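 active = inhibition above 20%; inactive = inhibition below 20%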;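 note: preformed 24 hr biofilms exposed to compound for 48 hr; 0% = biofilm without compound and 100% = blank killed by clotrimazole plus chlorhexidine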
An asterisk follows results filed as active; / = not tested or not shown; [ ] = remark or other dose. An excerpt weighted towards active compounds, which were near 2.9% of everything screened.

SMILES	ERa SRC1 pot	ERa coact inh	cytoskel mod	ERb SRC1 inh	E-sel TNF inh	Candida biofilm
CSc1nnc2c3ccccc3n(Cc3ccccc3)c2n1	128.5	9.5	-1.3	3.5	6.7	-2.6
CCOC(=O)c1c(NC(=O)CC)sc(C(C)=O)c1C	101.5	3.8	13.4	3.4	/	5.2
COC(=O)CSCC(=O)Nc1nnc(-c2cccc(C)c2)s1	/	/	/	/	4.2	/
O=C(O)CCN1C(=O)C2CCCCC2C1=O (stereo not given)	108.4	-7.5	/	0.3	-13.2	37.0*
Cc1cc2ccccc2c(=O)n1CC(=O)NCC(=O)N(C)C1CCCCC1	132.6	2.3	-11.4	-0.2	-2.3	0.0
COc1cccc(/C=C2\N=C(SC)SC2=O)c1OC	107.7	-2.4	/	1.7	20.2	1.0
CCOC(=O)c1c(C)[nH]c(C)c1C(=O)CSc1nnc(-c2ccc(OC(F)F)cc2)o1	276.2*	45.6	-23.9	23.8	4.8	3.9
COc1cccc(/C=N/NC(=O)c2c(-c3ccccc3)noc2C)c1	/	/	5.1	/	53.7*	/
CCCCN(CCCC)S(=O)(=O)c1ccc(NC(=O)c2cccs2)cc1	98.9	3.1	15.3	2.9	84.7*	0.9
CC(C)CCNC(=O)CN(Cc1ccc2c(c1)OCO2)C(=O)CCC(=O)Nc1ccccn1	105.4	-1.2	-3.4	-5.0	-21.5	6.1
O=C(Cc1cccs1)Nc1ccccn1	71.7	56.1*	26.6	55.0*	-17.8	/
COC(=O)c1ccccc1N1C(=O)[C@@H]2C(c3ccc(F)cc3)=NO[C@@H]2C1=O	104.3	3.3	25.7	-4.8	67.5*	-2.0
CS(=O)(=O)N1CCc2cc(C(=O)OCC(=O)c3ccccc3)ccc21	78.7	22.8	8.8	10.9	11.7	5.8
CCCCCOC(=O)Cn1c(=O)oc2ccccc21	99.9	-8.6	/	5.9	-21.8	-0.1
CCOC(=O)c1cccc(NC(=O)C2CCN(S(=O)(=O)c3cccs3)CC2)c1	120.0	-1.9	13.1	2.4	7.2	5.6
CC(C)c1nc2sc3c(NCc4ccccc4)ncnc3c2c2c1COC(C)(C)C2	365.7*[fluorescence artefact?]	10.0	9.3	24.8	32.9	-1.3
Cc1nc2ccc(NC(=O)Cc3cccs3)cc2s1	59.8	61.6*[fluorescence artefact?]	/	44.1	7.5	-3.7
Cn1c(-c2ccc(C=O)s2)nc2c3ccccc3c3ccccc3c21	364.3*[fluorescence artefact?]	32.3	/	-0.5	-5.5	-2.4
CCn1c(SCC(=O)Nc2cc(C)on2)nnc1-c1ccco1	99.2	-1.4	0.9	-17.2	-80.3	5.0
CCSc1nnc([C@H](Cc2ccccc2)NC(=O)OC(C)(C)C)o1	109.6	-2.5	-2.9	-10.4	5.5	4.0
NC(=O)SC/C(=N\S(=O)(=O)c1ccccc1)Nc1ccccc1	96.6	-0.5	9.3	97.5*[fluorescence artefact?]	/	/
COc1ccc(CNC(=O)c2n[nH]c3ccccc23)cc1OC	/	/	/	/	-13.6	/
Cc1cc(C)c(NC(=O)c2cc3c(nc4sccn43)s2)c(C)c1	34.1	86.3*[fluorescence artefact?]	/	55.0*[fluorescence artefact?]	-26.7	-3.9
N#Cc1c(NC(=O)CN2CCN(S(=O)(=O)c3ccc4c(c3)OCCO4)CC2)sc2c1CCC2	26.6	68.7*[fluorescence artefact?]	27.8	53.4*[fluorescence artefact?]	/	-4.5
C=CCn1c(SCc2cc(=O)n3ccsc3n2)nnc1C1CCCCC1	75.5	81.5*[fluorescence artefact?]	-5.4	55.5*[fluorescence artefact?]	10.2	-0.6
SMILES	ERa SRC1 pot	ERa coact inh	cytoskel mod	ERb SRC1 inh	E-sel TNF inh	Candida biofilm
COc1ccc(NC(=O)CSc2nc(N)c(C#N)cc2C#N)cc1	/	/	2.0	/	-26.7	/
CC1=NOC(=O)/C1=C/c1ccc(-c2ccc(Cl)cc2)o1	43.8	64.4*[fluorescence artefact?]	7.4	8.1	7.5	5.3
N=C1C(c2nc(-c3ccc(F)cc3)cs2)=C(O)CN1CCCN1CCOCC1	92.3	-3.4	9.7	-1.3	-0.5	0.9
COc1ccc(C2C=C(c3ccccc3)Nc3ncnn32)cc1 (stereo not given)	109.0	-12.3	22.0	85.7*[fluorescence artefact?]	2.3	-1.9
COc1cccc(/C=C/C(=C2\C(=O)N(c3ccccc3)N=C2C)c2ccc(Br)cc2)c1OC	/	/	-22.6	/	12.0	/
O=C(NNC(=O)c1ccccc1-n1cccc1)c1ccc(Cl)cc1	/	/	/	/	54.2*	/
O=C(Cc1cccs1)NCc1ccncc1	117.6	-1.0	-11.9	1.5	63.9*	6.9
O=C(CSc1nnc(-c2ccc(S(=O)(=O)N3CCOCC3)cc2)o1)c1ccccc1F	116.4	10.8	-7.8	12.2	/	-0.9
CCCCC(CC)C(=O)NCc1ccccc1OC (stereo not given)	128.3	-2.0	4.5	52.5*	3.4	10.1
CC[C@H](C)[C@@H]1NC(=O)c2cc([N+](=O)[O-])cc(I)c2NCC[C@@H](C(N)=O)NC(=O)[C@H](CCCN=C(N)N)NC1=O	/	/	/	/	83.5*	/
COc1cccc(CN2C(=O)CCC2(C)C(=O)NC2CCCC2)c1 (stereo not given)	78.8	14.0	-7.4	20.0	27.2	11.3
CCN(CC)C(=O)c1ccc2c(c1)nnn2C	/	/	/	/	15.0	/
CCC(=O)Nc1nonc1-c1nc2ccccc2n1N(C(=O)CC)C(=O)CC	59.2	58.6*	-8.5	49.8	-27.7	8.3
COc1cc2ccccc2cc1C(=O)NCC(c1cccs1)N(C)C (stereo not given)	/	/	/	/	-76.5	/
COC(=O)c1sccc1NC(=O)c1cc(OC)cc(OC)c1	440.4*[fluorescence artefact?]	25.9	0.8	28.1	-22.1	4.2
CC1CCC2(CC1)N=C(N)Nc1nc3ccccc3n12 (stereo not given)	38.3	63.1*[fluorescence artefact?]	-0.9	4.3	4.3	7.7
Cc1ccc(-n2nc3ccc(NC(=O)c4ccc5c(c4)OCO5)cc3n2)cc1	59.8	87.6*[fluorescence artefact?]	-16.1	66.2*[fluorescence artefact?]	13.4	7.3
Cc1ccc(F)cc1NC(=O)c1cccc2nccnc12	369.6*	2.5	/	-20.7	-3.6	-3.0
CCn1c(SCC(=O)Nc2ccc3c(c2)c2ccccc2n3CC)nnc1-c1ccco1	83.2	63.1*	-7.9	48.7	22.1	2.2
Cn1c(SCC(=O)NCCNC(=O)CSc2nnc(C(F)(F)F)n2C)nnc1C(F)(F)F	118.6	0.5	20.8	-14.2	0.8	3.5
CCc1sc(C(=O)Nc2ccsc2C(=O)OC)cc1Br	236.7*	10.9	/	-0.1	/	7.4
COc1ccc(NC(=O)c2cc3c(Cl)nc4ccccc4c3s2)c(OC)c1	/	/	/	/	63.0*	/
Cc1ccc(O)c(C(=O)c2cnc3c(c2)COc2ccc(C)cc2-3)c1	101.5	27.7	-12.1	2.1	-31.9	0.9
Cc1nn(CC(=O)NC(C)c2ccccc2)c(=O)c2ccccc12 (stereo not given)	124.9	-4.5	/	-14.1	13.2	3.8
CCOC(=O)C1=NOC(COc2ccccc2C=O)C1 (stereo not given)	/	/	/	/	5.2	/
